TMEM16A inh: TMEM16A chloride channel inhibitors, primary screen, cell-based, HTS; 1.2% of 310,000 active; normalized B-score (activity score, 25-100; higher = stronger inhibition) at 10 µM; AID 588511, 2011; HEK293 TMEM16A/YFP iodide influx fluorescence, ionomycin;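 active means ratio plate-corrected score three or more library SD toward inhibition, starting fluorescence score within five deviations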;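 further: score derived from kinetic fluorescence span divided by baseline fluorescence per well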
Target sequence (Q8BHY3 whole entry, looked up): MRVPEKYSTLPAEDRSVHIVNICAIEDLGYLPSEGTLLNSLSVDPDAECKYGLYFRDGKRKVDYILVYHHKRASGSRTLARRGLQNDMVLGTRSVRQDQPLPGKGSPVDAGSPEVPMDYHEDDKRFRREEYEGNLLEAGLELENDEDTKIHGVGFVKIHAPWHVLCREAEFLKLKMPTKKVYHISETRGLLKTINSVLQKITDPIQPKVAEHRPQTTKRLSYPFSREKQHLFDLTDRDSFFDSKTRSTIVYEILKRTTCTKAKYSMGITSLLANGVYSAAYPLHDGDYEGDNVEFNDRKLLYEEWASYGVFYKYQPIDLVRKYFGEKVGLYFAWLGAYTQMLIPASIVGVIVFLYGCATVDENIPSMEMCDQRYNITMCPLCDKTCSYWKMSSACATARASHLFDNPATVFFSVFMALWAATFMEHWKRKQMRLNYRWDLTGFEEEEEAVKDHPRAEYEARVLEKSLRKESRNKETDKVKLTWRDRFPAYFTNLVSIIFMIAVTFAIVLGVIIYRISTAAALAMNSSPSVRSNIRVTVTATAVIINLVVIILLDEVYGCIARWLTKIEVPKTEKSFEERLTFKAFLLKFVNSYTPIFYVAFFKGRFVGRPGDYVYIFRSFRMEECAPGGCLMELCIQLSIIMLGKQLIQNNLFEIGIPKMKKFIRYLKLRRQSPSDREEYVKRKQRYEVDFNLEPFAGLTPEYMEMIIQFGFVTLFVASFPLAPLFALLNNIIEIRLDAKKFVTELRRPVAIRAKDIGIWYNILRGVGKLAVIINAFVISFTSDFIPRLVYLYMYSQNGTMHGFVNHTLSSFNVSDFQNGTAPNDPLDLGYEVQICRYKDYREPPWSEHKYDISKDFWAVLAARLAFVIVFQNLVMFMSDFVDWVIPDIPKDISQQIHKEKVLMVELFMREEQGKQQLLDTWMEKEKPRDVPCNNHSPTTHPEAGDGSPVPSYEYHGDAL
ANO1 activ: TMEM16A chloride channel activators or potentiators, primary screen, cell-based, HTS | HEK293 TMEM16A/YFP-H148Q/I152L, iodide quench fluorescence; active compounds read low | Anoctamin-1 (Mus musculus), Q8BHY3 | AID 623877, 2012 | B-score at 10 µM | 0.3% of 340,000 active;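 active means fluorescence-ratio B-score plate-corrected deviation score at least 3 library SD below zero, with starting fluorescence score within 5 deviations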;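 further: channel opened by trigger with iodide after compound preincubation; score built on the fluorescence ratio of max minus min over baseline; more negative score means more quench and so TMEM16A activation or potentiation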
CRFR2-BP antag: antagonists of CRF-BP/CRF-R2 complex, primary screen, cell-based, HEK293, calcium dye fluorescence, uHTS; CRF-induced calcium fluorescence; inhibition, % at 11.8 µM; 0.59% of 350,000 active;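 active means inhibition of the ligand-induced calcium signal above about 50% at the single tested concentration, limit read from the data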
GRIN3A LBD mod: binders of NR3A ligand-binding domain, primary screen, biophysical, differential scanning fluorimetry, uHTS; Glutamate receptor ionotropic, NMDA 3A (GRIN3A) ligand-binding domain; NR3A LBD differential scanning fluorimetry, Tm shift; 0% = protein alone, 100% = glycine-bound protein; Tm shift relative to glycine control, % at 25 µM; 2.5% of 340,000 active; AID 1259313, 2017;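 active means melting temperature shift of at least 10% of the positive control shift, at one fixed dose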
CRFBP-R2 agonist: agonists of CRF-BP/CRF-R2 complex, primary screen, cell-based, HEK293, calcium dye fluorescence, uHTS; CRF-binding protein / CRF receptor 2 complex (human); activation, % at 13.2 µM; 0.46% of 350,000 active; calcium dye fluorescence (FLIPR); percent of saturating CRF peptide response; AID 588473, 2011;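 active means activation of at least 50%, plus an integration ratio under a set limit after plate pattern correction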;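 further: plate controls were neutral control wells without compound for no effect and CRF at EC100 for full effect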
MPTP inh: mitochondrial permeability transition pore inhibitors, primary screen, biochemical, isolated mouse mitochondria, absorbance. AID 602449, 2012. Ca2+ swelling absorbance, 30 min. 1.4% of 360,000 active. inhibition, % at 10 µM;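 active means inhibition of 50% or more, scaled per plate between neutral and stimulator controls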;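 further: 0% = DMSO wells given calcium and 100% = 1 mM EGTA wells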
Rh123 counter: fluorescence retest of MPTP screen hits in isolated mitochondria, single concentration | membrane potential, Rhodamine 123 fluorescence | AID 624504, 2012 | 78% of 5,000 active | inhibition, % at 10 µM | shares compounds with MPTP inh; in the data active means inhibition above about 22%;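 further: 0% = DMSO vehicle and 100% = positive control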
MPTP abs DR: mitochondrial permeability transition pore inhibitors, dose response, biochemical, absorbance, uHTS hits. shares compounds with MPTP inh. isolated mitochondria swelling. IC50, µM. 58% of 780 active; in the data active means IC50 below about 20 µM
MPTP counter DR: fluorescent counter-screen in isolated mitochondria, dose response, counter-screen for MPTP inhibitor project, biochemical, fluorescence, uHTS hits; shares compounds with MPTP inh; isolated mitochondria counterscreen, fluorescence read-out; IC50, µM; 49% of 780 active; in the data active means IC50 below about 80 µM
The depositor's hits bear a star; i = inactive; . = not tested or not shown; ! = not active in a repeat. Compounds with a hit are over-represented: about 5.1% of the library has one in this group of screens.

SMILES	TMEM16A inh	ANO1 activ	CRFR2-BP antag	GRIN3A LBD mod	CRFBP-R2 agonist	MPTP inh	Rh123 counter	others
O=C(Nc1ccc(Cl)c(Cl)c1)c1ccc(Cn2cc(Cl)cn2)cc1	.	i	-1	24*	4	54*	87*
O=C(N/N=C/c1cccc(Oc2ccccc2)c1)c1cccc(Br)c1	i	i	4	1	2	67*	75*
O=C(c1ccc(Cl)cc1)c1cccc(O)c1	.	i	29	0	-5	1	.
O=C(CSc1nnnn1C1CC2CCC1C2)Nc1ccnc2ccccc12 (stereo unspecified)	100*	i	-8	-1	-2	98*	101*
CCc1cc(=O)oc2cc(C)cc(O)c12	i	i	14	-1	0	1	.
COc1ncnc2c1ncn2CCCNCc1ccc2c(c1)OCO2	.	.	-3	.	0	0	.
O=C1NC(=O)C(=Cc2ccc(Cl)c(Cl)c2)S1	.	i	37	2	0	73*	92*
CCOc1ccccc1NC(=S)NCCc1ccc(F)cc1	i	i	1	0	-1	-1	.
O=C(Cc1ccc(Cl)cc1)Nc1ccc(S(=O)(=O)N2CCOCC2)cc1	i	i	-10	-2	1	0	.
Cc1nc2c(OCc3ccc(Cl)cc3Cl)cccn2c1N(C)Cc1cccs1	.	.	.	.	.	72*	87*
CC(C)C(=O)Nc1nnc(S(=O)(=O)N(C)c2ccc(Cl)cc2)s1	i	i	8	-1	0	0	.
COc1cccc(CNC(=O)COC(=O)c2ccc(-c3ccc(O)cc3)cc2)c1	.	.	4	.	-2	-1	.
C=CCn1cccc(C(=O)Nc2ccc(N(C)C)cc2)c1=O	i	i	15	2	11	0	.
CSc1nc(Oc2cccc(C(F)(F)F)c2)cc(C(F)(F)F)n1	i	i	19	0	6	55*	4	MPTP abs DR=11*;MPTP counter DR=>80
CC(C)(C)c1ccc(OCC(=O)NNC(=O)CCc2ccccc2)cc1	i	i	-10	-1	-1	1	.
N#C/C(=C(/O)c1cccc(F)c1)c1nc2ccccc2s1	i	i	43	1	51*	87*	86*
Clc1ccc(NC2(c3nnnn3C3CCCCC3)CCCCC2)cc1	i	i	-7	-8	-1	91*	91*
N#CCCn1c(SCC(=O)NCc2ccco2)nc2ccccc21	i	i	-13	0	1	74*	-2	MPTP abs DR=i;MPTP counter DR=>80
O=C(NCc1ccccc1)c1cc(-c2cccc(O)c2)on1	i	i	20	-7	0	113*	16	MPTP abs DR=4.3*;MPTP counter DR=19*
COc1ccc(-c2cc(=O)n(-c3ccc([N+](=O)[O-])cc3)[nH]2)cc1	i	i	37	9	14	97*	71*
CCC(C)NS(=O)(=O)c1ccc(NC(=O)C2CCCO2)cc1 (stereo unspecified)	i	i	14	-3	-1	2	.
Cc1ccc(Nc2nc(NCc3ccco3)c3ccccc3n2)cc1	i	i	-15	1	7	93*	89*
O=C(CCN1C(=O)/C(=C/c2ccccc2)SC1=S)NCCCN1CCOCC1	i	i	7	-3	1	74*	4	MPTP abs DR=i;MPTP counter DR=63*
O=C1C=CC(=Nc2ccc3c(c2)Cc2ccccc2-3)O1	.	i	9	1	-3	-2	.
COCCNc1nc(NCC2CCCCC2)c2sc(-c3ccccc3)cc2n1	.	.	.	.	.	70*	93*
SMILES	TMEM16A inh	ANO1 activ	CRFR2-BP antag	GRIN3A LBD mod	CRFBP-R2 agonist	MPTP inh	Rh123 counter	others
Cc1ccc(NC(=O)CC(O)(C(F)(F)F)C(F)(F)F)cc1	i	i	29	-1	12	64*	82*
Cc1nc2ccccc2n1CC(=O)NCc1ccccc1	i	i	-10	-1	0	70*	20	MPTP abs DR=i;MPTP counter DR=31*
Cc1ccc(NC(=O)Nc2ccc(Cl)cc2)c(Br)c1	i	i	-13	35*	-5	102*	92*
CC(C)(C)CN1CCC(Oc2cccc(C(=O)N3CCC[C@H]3CO)c2)CC1	i	i	9	0	1	0	.
CCOC(=O)c1sc(N)nc1-c1ccccc1	i	i	7	-1	-1	0	.
O=C(Nc1cccc(F)c1)C1CCCCC1	i	i	0	-1	-2	-1	.
CN(C)C(=O)CCC(=O)N1CCCC(N2CCN(c3cccc(C(F)(F)F)c3)CC2)C1 (stereo unspecified)	i	i	-4	0	-2	2	.
COc1cc(/C=C/C(=O)O)ccc1O	i	i	3	1	-2	-1	.
O=C1Nc2ccc(C(=O)O)c(O)c2C1=O	.	i	13	-1	-4	-1	.
Cc1onc(-c2ccccc2)c1C(=O)Nc1sc2c(c1C#N)CCC(C)C2 (stereo unspecified)	i	i	-60	-1	5	8	.
Cc1ccc(NC(=O)Cn2nc(C(=O)O)c3ccccc3c2=O)c([N+](=O)[O-])c1	i	i	-8	1	0	-3	.
FC(F)(F)c1nnc(-c2ccccc2)nc1Oc1ccc(Cl)cc1Cl	i	i	1	-7	2	71*	1	MPTP abs DR=14*;MPTP counter DR=>80

Assay outcomes from PubChem.
